Hits are enriched below; roughly 2.9% of the tested compounds scored in any of these assays.
IP6K1 inh: Primary qHTS assay for small molecule inhibitors of Inositol hexaphosphate kinase 1 (IP6K1) | Inositol hexakisphosphate kinase 1 (Homo sapiens), Q92551 | IP6K1 kinase, ADP-Glo luminescence, 2 h; stronger effect = lower value | activity change, % (series mostly up to about 58 µM) | hit rate 0.81% among 140,000; in the data active = activity change below about -25%; note: % is set by controls: 0 for no effect and ±100 for the full control effect
Target sequence (Q92551 whole entry, looked up): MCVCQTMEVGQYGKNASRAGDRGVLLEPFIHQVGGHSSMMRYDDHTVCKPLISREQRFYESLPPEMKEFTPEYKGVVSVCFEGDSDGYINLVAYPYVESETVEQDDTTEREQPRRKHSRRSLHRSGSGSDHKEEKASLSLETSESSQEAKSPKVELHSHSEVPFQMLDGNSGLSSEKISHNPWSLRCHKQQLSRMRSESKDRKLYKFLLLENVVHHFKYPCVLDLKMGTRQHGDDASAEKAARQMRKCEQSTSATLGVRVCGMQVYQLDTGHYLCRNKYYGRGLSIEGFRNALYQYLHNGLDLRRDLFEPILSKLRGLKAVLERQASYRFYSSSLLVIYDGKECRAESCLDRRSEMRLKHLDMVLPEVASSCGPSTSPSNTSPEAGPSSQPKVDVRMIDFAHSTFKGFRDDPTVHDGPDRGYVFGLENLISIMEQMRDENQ
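ADP-Glo luminescence measures ADP made by human IP6K1 during a 2 h RT reaction with ATP/IP6 (mix at 1.3 mM/130 uM); top library doses 57.5 and 19.1 uM final.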
SNCA expr inh: Primary qHTS assay for inhibitors of alpha-synuclein gene (SNCA) expression. HEK-293 SNCA-luciferase knock-in, luminescence, 24 h. Potency, µM (top dose mostly 57.2 µM), for inactives: top-dose activity change, negative = inhibition, usual class: inhibitors. hit rate 0.17% among 140,000. AID 1671194, 2021;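 note: potency is the fitted concentration of half-maximal effect; plate controls were DMSO cells for no effect and cell-free wells for full effect; nearly all actives have a fitted effect of over 45% in size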
HEK293 viab: GF-AFC viability counterscreen for inhibitors of alpha-synuclein gene (SNCA) expression; HEK-293-SNCA-luc viability, GF-AFC fluorescence, 24 h; Potency, µM (highest dose often 57.1 µM), for the others: at the highest dose activity change, negative = cytotoxicity, actives largely listed as cytotoxic; hit rate 0.12% among 150,000; AID 1671193, 2021;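 note: potency is the fitted concentration of half-maximal effect; 0% = DMSO-treated cells and -100% = medium-only wells without cells; nearly all actives have a fitted effect of over 30% in size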
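Cytotoxicity counterscreen: after 24 h compound treatment of genome-edited SNCA-luciferase HEK-293 cells, live-cell protease substrate GF-AFC read by fluorescence after 30 min; activity scaled between DMSO (0%) and medium-only (-100%), curves Hill-fitted.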
KDM5B inhibitor: Primary screen for KDM5B Histone Demethylases FDH-coupled qHTS | AID 1347165, 2019 | hit rate 2.6% among 220,000 | KDM5B demethylase, FDH-coupled NADH fluorescence (FDH is formaldehyde dehydrogenase) | Potency, µM (highest dose often 57.7 µM), actives largely listed as inhibitors; note: potency is the fitted concentration of half-maximal effect; 0% is about no effect; nearly all actives have a fitted effect of over 70% in size
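Inhibition is measured as reduced NADH fluorescence generation from FDH coupling to formaldehyde release. Truncated KDM5BΔAP at 200 nM final acts on H3K4me3 peptide (12.5 µM in substrate mix) in pH 7.5 HEPES buffer with Tween-20, 30 min, room temperature.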
* hit, by the source's call; i = inactive; ? = inconclusive; . = no result shown; ! = not active in a repeat; [ ] = dose if it differs, or a comment. Unless noted, calls come from the whole dose curve; as a rule, active = well fitted curve in the direction sought with a large enough effect; inconclusive = small, poorly fitted or top-dose-only effect, or another doubt; inactive = no such curve, though single readings can be large; an effect the other way counts as inactive or inconclusive.

SMILES	IP6K1 inh	SNCA expr inh	HEK293 viab	KDM5B inhibitor
Cc1ccc(CNC(=O)c2nc(SCc3ccc(C)cc3)ncc2Cl)cc1	-7	?	9%	i
COc1ccc(C(=O)CCN(C)C)cc1	.	.	.	i
O=C(Nc1ccc(Cl)cc1)c1nc2c(o1)CCN(Cc1ccncc1)CC2	2	1%[87.6 µM]	-7%[87.6 µM]	i
COc1ccc(-c2ccnc(N[C@H]3CO[C@H]4[C@@H]3OC[C@H]4OCC(=O)N(C)C)n2)cc1	2	-7%[87.6 µM]	?	35µM*
Cc1cc(C[C@@H]2COC[C@@H]2NC(=O)c2ccccc2-c2ccc(F)cc2)on1	-15	6%	-4%	i
Cc1nc(SCc2coc(-c3cccc(Cl)c3)n2)n[nH]1	.	.	.	i
O=C(Cc1ccccn1)NC1CCN(c2ccc3nnc(C4CC4)n3n2)C1 (centres undefined)	10	.	.	.
O=C(c1ccc(-c2ccco2)cc1)N1CCOC(c2ccccc2)C1 (centres undefined)	7	16%	6%	28µM*
Cc1cccc(-c2nc3ccc(C(=O)NCC(F)(F)F)cc3o2)n1	4	?	8%	.
C[C@@H]1C(=O)O[C@H]2[C@H]1CC[C@@]1(C)Cc3sc(Nc4ccc(C(=O)O)cc4)nc3[C@@H](C)[C@H]21	15	-19%[87.6 µM]	1%[87.6 µM]	35µM*
Cc1cc(CNC(=O)c2cc(-c3ccccc3)cc3c2OCCN3C)no1	-23	-21%[87.6 µM]	-9%[87.6 µM]	40µM*
O=C(Nc1cccc(OC(F)(F)F)c1)[C@@H]1COCC(=O)N1Cc1ccc(F)cc1	-3	-9%	-8%	i
COc1ccc(OCC2(C)COc3ccc(C(=O)NCc4cccc(F)c4)cc3N2)cc1 (centres undefined)	10	-26%[87.6 µM]	-9%[87.6 µM]	32µM*
O=c1cc(-c2ccccn2)oc2c(Nc3cccnc3)nccc12	-19	-11%[87.6 µM]	-15%[87.6 µM]	?
COc1ccc(Nc2cc3c(cn2)CN(Cc2ccncc2)CCN3)cn1	-9	-23%[87.6 µM]	-11%[87.6 µM]	i
COc1ncccc1-c1cnc2[nH]cc(CC(=O)NC(C)C)c2c1	8	2%[87.6 µM]	-6%[87.6 µM]	32µM*
COc1ccc(OC)c(CNC(=O)c2nn(C)c3c2CSc2ccccc2-3)c1	35	-6%	11%	?
O=C(NC1CCCN(c2ccnc3ccnn23)C1)C1CC1 (centres undefined)	11	-19%[87.6 µM]	?	.
CC(C)CN1CCOC(CNC(=O)Cc2ccc(Cl)c(Cl)c2)C1 (centres undefined)	.	.	.	i
CC(C)c1noc(-c2cccn3c(CNC(=O)c4ccccc4F)nnc23)n1	6	?	-2%	?
C=CCNC1=C2C[C@@H](C)C[C@H](OC)[C@@H](O)[C@@H](C)C=C(C)[C@H](OC(N)=O)[C@@H](OC)C=CC=C(C)C(=O)NC(=CC1=O)C2=O	.	?	-24%	.
CCOCCCNc1nc2c(c(=O)n(Cc3ccc(F)cc3)c(=O)n2C)n1C	.	.	.	i
Cc1cn2nc(C(=O)Nc3ccc(Cl)cc3)cc2c(N(C)Cc2ccccc2)n1	8	15%	3%	28µM*
Cc1ccc(CNC(=O)Cn2c(N3CCc4ccccc4C3)nc(C)cc2=O)cc1	29	?	?	28µM*
O=C(Cc1c[nH]c2ncc(-c3cccc(CO)c3)cc12)NCc1cccnc1	-10	28%[87.6 µM]	-4%[87.6 µM]	32µM*
SMILES	IP6K1 inh	SNCA expr inh	HEK293 viab	KDM5B inhibitor
C[C@]1(CO)[C@H]2Cc3sc(NC(=O)c4c(F)cccc4F)nc3[C@@H](CC(=O)O)[C@]2(C)CC[C@H]1O	-9	?	5%	i
Cc1cccc(C)c1-c1nc(C(=O)NCc2cccnc2)n2ccccc12	37	15%	0%	25µM*
Cc1ccc(CNC(=O)c2sc3ncnc(N(C)C4CCCCC4)c3c2C)cc1	-6	?	-4%	i
COc1ccc(CCNC(=O)c2cc3c(-c4ccccc4F)nn(C)c3s2)c(OC)c1	5	-8%	-17%	?
COc1cc(OC)cc(-c2nc3ccc(-c4ccc(OC)c(OC)c4OC)cc3o2)c1	14	-9%	7%	25µM*
Brc1ccc(CN2CCC(c3nc4ncccc4[nH]3)C2)cc1 (centres undefined)	2	0%	-2%	20µM*!
CC(=O)Oc1c(-c2ccc(NC(=O)C3CC3)cc2)c(-c2ccc3c(c2)OCO3)nn1-c1cccc(C)c1	-5	10%	-2%	35µM*
COc1cccc(-c2nc3cnccn3c2NCCC(=O)N2CCN(C(C)C)CC2)c1	6	2%	?	28µM*
Cc1ccc(-c2noc(-c3ccc(N4CCC(C)CC4)c([N+](=O)[O-])c3)n2)cc1	-7	17%	0%	i
C=CCN(Cc1cnc(-c2cccc(C)c2)nc1)Cc1ccccn1	3	?	2%	22µM*
COc1ccc(CCc2nc3nccc(-c4ccc(OC)c(OC)c4)n3n2)cc1	4	16%	2%	28µM*
COCCNC(=O)c1nc(-c2ccsc2)c2ccccn12	-5	58%[87.6 µM]	8%[87.6 µM]	40µM*
CCc1nc2ccc(C(=O)NCc3cccc(Br)c3)cc2nc1CC	10	61%	?	?
CN1Cc2ncnc(NCCc3ccccc3F)c2CN(c2ccccc2)C1=O	-4	-17%	1%	i
COC(=O)c1ccccc1NC(=O)N1CCC[C@@H](O)[C@H](NC(=O)c2ccc(OCc3c(C)noc3C)cc2)C1	12	-11%	-7%	22µM*
Cc1cc(C)c(CNC(=O)c2cc(-c3cnn(C)c3C)cc3c2OCCN3C(C)C)c(=O)[nH]1	-9	11%	7%	?
Cc1ccc(C(=O)NCCN2CCCC2)cc1	.	.	.	i
O=Cc1ccc(N2CCN(C(=O)Nc3ccccc3)CC2=O)cc1	3	15%	0%	?
CC(=O)Nc1ccc(NC(=O)c2cc3n(n2)CC(c2ccc(Cl)cc2)OC3)cc1 (centres undefined)	0	-35%	-7%	?
CC(=O)N1CCC(N2CCC[C@H]2c2nc(-c3ccnc(N4CCC(C(N)=O)CC4)c3)no2)CC1	13	3%	4%	22µM*
CCn1cc(S(=O)(=O)NCC2Cn3cccc3CN2Cc2ccccc2)cn1 (centres undefined)	-5	-3%	6%	28µM*
Cc1cccc(-n2ccnc2SC2CCCCC2=O)c1 (centres undefined)	.	.	.	i
O=C(Nc1ccc(Cl)cc1)c1cc(S(=O)(=O)NC2CCCCCC2)ccc1F	34	?	?	i
Cc1ccc(CNC(=O)c2cc3c(N(C)Cc4ccccc4)nc(C)cn3n2)cc1	4	3%	4%	28µM*
Cc1ncc(CO)c(CN2CCCC3(Cc4ccccc4CNC3=O)C2)c1O (centres undefined)	8	13%	3%	79µM*
O=C(Nc1cccc2ccccc12)O[C@@H]1CO[C@H]2[C@@H]1OC[C@@H]2NC(=S)Nc1cccc2ccccc12	8	-18%	-14%	?
COCC(=O)N[C@H]1CO[C@H]2[C@@H]1OC[C@@H]2Nc1nccc(-c2cccc(F)c2)n1	-5	22%[87.6 µM]	-4%[87.6 µM]	35µM*
COc1cccc(C(=O)N2CCC3(CC2)OCC(C(=O)N2CCCC2)N3C(=O)c2ccccc2)c1 (centres undefined)	8	-8%	10%	i

High-throughput results from PubChem BioAssay.
